Screens deposited in PubChem BioAssay by National Center for Advancing Translational Sciences (NCATS).
A selection: hits, their analogues and other compounds. The true share with any hit is near 6.5%.
HCMV antiviral – inhibitors of human cytomegalovirus | HFF cells, HCMV-luciferase reporter, 72 h; stronger effect = lower value | activity change, negative = inhibition, % at 57.5 µM | actives 4.5% (n = 410,000) | AID 1259415; in the data active = activity change below about -60%; inconclusive = no clear call, values can overlap the other calls; inactive = above about -39%
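Two-dose cell screen: HFF monolayers treated with compounds and infected with luciferase-expressing HCMV at 1 PFU/cell, 72 h at 37C, then lysed for luciferase measurement.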
LASV entry inh – Lassa virus entry inhibition | Lassa virus pseudotype entry inhibition, cell reporter | Potency, µM (highest dose often 37.9 µM), inactives show top-dose activity change, negative = inhibition, usual class: inhibitors | AID 540256 | actives 1.2% (n = 300,000); calls by dose curve; tested in HEK293 cells; note: potency is the fitted concentration of half-maximal effect; nearly all actives have a fitted effect of over 50% in size
FMDV inh – blocks foot and mouth disease virus. FMDV antiviral cell-based qHTS. Potency, µM (titrated, usually from 57.9 µM), inactives show at the highest dose activity change, negative = inhibition, most hits filed as inhibitors. actives 1.2% (n = 410,000). AID 1159524; calls by dose curve; tested in HEK293T cells; note: read-out not given here; potency is the fitted concentration of half-maximal effect; nearly all actives have a fitted effect of over 45% in size
VACV Venus inh – inhibitors of vaccinia virus (Venus reporter) | AID 720580 | Potency, µM (top dose mostly 36.5 µM), without a hit: top-dose activity change, negative = inhibition, hits mostly inhibitors | actives 0.46% (n = 330,000) | Vaccinia virus Venus reporter expression, fluorescence; calls by dose curve; tested in A549 cells; note: potency is the fitted concentration of half-maximal effect; nearly all actives have a fitted effect of over 30% in size
Marburg entry inh – inhibitors of Marburg virus binding or cell entry | actives 1.8% (n = 300,000) | Marburg virus pseudotyped entry inhibition, cell reporter | Potency, µM (series often up to 37.8 µM), for the others: at the highest dose activity change, negative = inhibition, most hits filed as inhibitors; calls by dose curve; tested in HEK293 cells; note: potency is the fitted concentration of half-maximal effect
Vaccinia mCherry – inhibitors of vaccinia virus infection (mCherry reporter signal); Vaccinia virus mCherry reporter infection, fluorescence; Potency, µM (highest dose often 36.5 µM), inactives show top-dose activity change, negative = inhibition, actives largely listed as inhibitors; actives 0.63% (n = 310,000); calls by dose curve; tested in A549 cells; note: potency is the fitted concentration of half-maximal effect; nearly all actives have a fitted effect of over 35% in size
* hit, by the source's call; i = inactive; ? = inconclusive; · = no result given; + = active, no number; ! = a repeat was not active; [ ] = remark or other dose. % is set by controls: 0 for no effect and ±100 for the full control effect.

SMILES | HCMV antiviral | LASV entry inh | FMDV inh | VACV Venus inh | Marburg entry inh | Vaccinia mCherry
OCC1COC(c2ccccc2)=N1 (stereo not given) | 69 | · | · | · | · | ·
CN(c1cccnc1)c1ccc(NC(=O)Cc2c[nH]c3ccccc23)cc1-c1ccc(C(C)(C)C)cc1 | -36 | · | · | · | · | ·
CCCCCCSc1cc(-c2nc3ccc(C)cn3c2NCCCC)ccc1OC | 14 | · | 35µM* | ? | · | -25%
CCN(CC)S(=O)(=O)c1ccc2c(c1)nc(CN(C)C(=O)Nc1ccc(F)cc1)n2C | 4 | 0%[46.1 µM] | -27% | -16% | · | -5%
C/C(=N\NC(=O)c1cc2c(s1)CCC(C)C2)c1ccncc1 (stereo not given) | ? | 2% | 0% | -11% | ? | -18%
COc1ccc(-c2nc(CSCC(=O)N3CCN(c4ccc(OC)cc4)CC3)c(C)o2)cc1 | -29 | 11%[46.1 µM] | -24% | ? | -21%[46.1 µM] | -28%
COc1ccc(/C=N/NC(=O)CSCC(=O)Nc2ccccc2)cc1 | 22 | · | 0% | · | · | ·
O=C(Cc1ccc(-c2ccccc2)cc1)NO | · | · | · | -19% | · | -19%
CS(=O)(=O)c1ccc(N)c(SSc2cc(S(C)(=O)=O)ccc2N)c1 | -82* | · | 4% | -6% | · | i
CCOC(=O)c1c(C)[nH]c(CCC(=O)NCCCN2CCN(c3ccc(F)cc3)CC2)c1C | -33 | 16%[46.1 µM] | ? | -14% | · | -17%
CC(C)C(=O)NC(c1ccco1)c1ccc2cccnc2c1O (stereo not given) | -102* | ? | -18% | ? | ? | ·
Cc1ccc(-n2ncc(C(=O)N3CCN(c4ccccc4F)CC3)c2C2CCN(C(=O)OC(C)(C)C)CC2)cc1C | + | ? | -1% | -15% | · | -11%
CC(=O)c1ccc(N2CCN(S(=O)(=O)c3cc(-c4onc(C)c4C)ccc3C)CC2)cc1 | -67* | -6%[46.1 µM] | ? | ? | · | ?
O=C(c1ccc2c(=O)n(CC3CCCO3)c(=S)[nH]c2c1)N1CCN(C(=O)c2ccco2)CC1 (stereo not given) | · | · | · | -16% | · | -24%
CN1CCN(Cc2cccc(Oc3ccc(Cl)cc3)c2)CC1 | -61* | 2% | · | -18% | ? | -11%
ON=C1c2ccccc2-c2ccc(Br)cc21 | -63* | 7% | 7% | -16% | 27% | -24%
CCOc1ccccc1Nc1ccnc2cc(Cl)ccc12 | ? | 10µM* | -26% | ? | ? | i
N#Cc1c(N)nc(Sc2ccc(Cl)cc2)c(C#N)c1-c1ccccc1Cl | -78* | ? | 28µM* | -29% | ? | ?
CCN(CC)CC(C)CNC(=O)c1cc(-c2ccc(Br)s2)nc2ccccc12 (stereo not given) | ? | -12%[46.1 µM] | -23% | ? | ? | ?
COc1ccc(CNc2ccccc2C(=O)NCc2ccccc2)cc1COc1ccc(NC(C)=O)cc1 | · | · | · | -18% | · | -18%
c1cncc(CNc2cc(-c3ccc4c(c3)OCO4)ncn2)c1 | · | · | 59% | 15% | · | i
O=C(O)c1cccc(NC(=O)c2cccc(NC(=O)C3CCCO3)c2)c1 (stereo not given) | 63 | -26% | ? | -5% | -21% | -12%
O=C(/C=C/c1ccccc1)N1CC2ON=C(c3c(F)cccc3Cl)C2C1 (stereo not given) | -8 | · | · | · | · | ·
COCCCN1C(=O)C(=O)/C(=C(/O)c2ccc(OC)cc2)C1c1cccc(OC)c1 (stereo not given) | -102* | 12% | -5% | -6% | -1% | ·
Cc1ccc(-n2c3nc(=O)[nH]c(=O)c-3cc3cc([N+](=O)[O-])ccc32)cc1C | -99* | ? | 28µM* | -10% | ? | -17%
SMILES | HCMV antiviral | LASV entry inh | FMDV inh | VACV Venus inh | Marburg entry inh | Vaccinia mCherry
COCc1ccc(C(=O)N2CCCC(C(=O)c3ccc(SC)cc3)C2)s1 (stereo not given) | -87* | -31% | ? | -23% | -12% | -2%
O=C(O)C#CC(=O)O | · | · | · | -13% | · | i
O=C(NCc1cccnc1)Nc1ccc(F)cc1F | 45 | 9% | 20% | -7% | 19% | -4%
Cc1cccc(C)c1NC(=O)CSc1nc2ccccc2c(=O)[nH]1 | 35 | -5% | 15% | · | 2% | ·
COc1ccc2c(c1)CCc1cnc(-n3ncc(C(=O)N(C)CC4CCCN(C)C4)c3C)nc1-2 (stereo not given) | · | · | -6% | -8% | · | -8%
CCCCCCCSc1cc(OC)c(CCN(C)C)cc1OC | -26 | ? | -17% | 10µM* | ? | ?
COc1ccc(/C=C2\SC(=S)N(CCC(=O)N3CCCCC3)C2=O)cc1 | -20 | 15% | 0% | -6% | ? | -15%
COc1cccc(COc2cc3ccccc3nc2C)c1 | -79* | ? | ? | · | ? | ·
Cc1ncc2c(c1CNC(=O)c1ccccc1F)CCN(C(=O)c1csc(-c3cccs3)n1)C2 | · | · | -8% | -12% | · | -21%
O=C1/C(=C/c2ccccc2F)SC(=S)N1CCC(=O)N1CCCCC1CCO (stereo not given) | -84* | ? | -13% | -26% | ? | ?
c1ccc(Cn2ncc3c(Nc4ccccc4)ncnc32)cc1 | 15 | · | -19% | · | · | ·
O=C(COC(=O)CCc1ccc(S(=O)(=O)N2CCOCC2)cc1)Nc1ccc(Cl)cn1 | 26 | -2% | -19% | -7% | 0.79µM*! | -11%
Cc1cc(C(=O)Cn2ncc(Cl)c(Cl)c2=O)c(C)n1CC(F)(F)F | -100* | ? | ? | 14µM* | ? | ?
Cc1ccc(C2C(C#N)=C(N)Oc3cc(N)ccc32)cc1 (stereo not given) | -24 | · | -7% | · | · | ·
CCC(C)C(=O)Nc1nc(C)c(-c2csc(Nc3ccc(Cl)cc3)n2)s1 (stereo not given) | -90* | · | 0% | ? | · | ?
CCn1nc(C)c(CNC(=O)c2ccc(OC3CCN(Cc4ccccn4)CC3)cc2)c1C | -91* | ? | ? | -16% | ? | -3%
S=C(NCCCc1ccccc1)NCc1ccccc1 | -83* | -27%[46.1 µM] | 28% | -5% | ? | -2%
COc1ccc(OC)c(Nc2ncnc3ccc(Br)cc23)c1 | -63* | · | -26% | · | · | ·
Cc1cc2nn(-c3ccc(F)cc3)nc2cc1N | 107 | ? | -30% | 5% | 5µM* | ?
CC1(C)Cc2c(sc3c2c(=N)n(Cc2ccco2)c(=O)n3Cc2ccc(F)cc2)CO1 | -15 | 7.1µM* | -21% | ? | ? | ·
CCOc1cc2[nH]c(=S)n(Cc3ccc(C(=O)NCCN(CC)CC)cc3)c(=O)c2cc1OCC | -20 | 10%[46.1 µM] | 8% | -12% | 10µM* | i
COc1ccc2cc3cc(C(=O)NCCc4ccccc4)sc3nc2c1Cl | ? | 23%[46.1 µM] | 18% | -10% | · | -12%
COc1ccccc1N(CC(=O)Nc1cccnc1)S(=O)(=O)c1ccccc1 | -17 | 0% | · | -12% | -24% | i
CCC1=Nc2cc(C(=O)NCCN3CCOCC3)ccc2Sc2ccc(Br)cc21 | -30 | · | -27% | · | · | ·
